Compound activity deposited in PubChem BioAssay by several laboratories.
Compounds with a hit are over-represented: about 3.2% of the library has one in this group of screens.
esBAF inh: SWI/SNF esBAF complex inhibition | 350,000 tested, 2% active | reporter increase, % at 12.5 µM | mouse ES cells, Bmi1-luciferase knock-in reporter, 24 h; 100% = twice the neutral-well signal; in the data active = activation above about 40%;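 also: 0% = median of the plate's neutral control wells and 100% = double that signal; a rise in the Bmi1 reporter signal indicates esBAF inhibition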
dFosB activator: mouse delta FosB homodimer activation; P13346; purified delta FosB, TAMRA-CDK5 oligo fluorescence polarization; percent of positive-control signal above neutral wells; activation, % at 25 µM; 340,000 tested, 0.99% active;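 active = mean activation above about 17%, with every replicate also reaching it, limit read from the data, passing the limit was not always enough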
Target sequence (P13346 whole entry, looked up): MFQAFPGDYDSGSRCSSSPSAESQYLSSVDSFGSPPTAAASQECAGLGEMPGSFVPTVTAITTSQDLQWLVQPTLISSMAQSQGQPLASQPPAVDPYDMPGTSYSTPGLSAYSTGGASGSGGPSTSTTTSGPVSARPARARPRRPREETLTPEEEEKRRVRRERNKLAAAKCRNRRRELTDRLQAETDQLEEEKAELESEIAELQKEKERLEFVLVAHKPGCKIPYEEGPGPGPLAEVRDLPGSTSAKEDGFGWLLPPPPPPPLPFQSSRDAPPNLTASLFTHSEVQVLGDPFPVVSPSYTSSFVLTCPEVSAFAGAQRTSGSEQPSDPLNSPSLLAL
CDK5 inh: blocks human CDK5/p35 kinase activity | Q00535+Q15078 | Recombinant CDK5/p35, ADP-Glo luminescence, 60 min | inhibition, % at 10 µM | 330,000 tested, 0.01% active | AID 488839;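 active = highest replicate inhibition of at least 50% and at least 75% of replicates reaching 50%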;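 also: plate controls were DMSO neutral control for no effect and GW8510 at 10 µM for full effect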
SMARCA2 activ: increases SMARCA2 function in MMTV reporter cells; activation, % at 9.1 µM; MG213 cells, MMTV-luciferase reporter, dexamethasone, overnight; 370,000 tested, 1% active; in the data active = activation above about 7.8%;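 also: 0% = vehicle wells and 100% = reference activator wells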
Rtt109 Vps75: C. albicans Rtt109 histone acetyltransferase inhibition; inhibition, % at 34.9 µM; Q5AAJ8; purified Rtt109/Vps75, ThioGlo CoA-SH fluorescence, 4 h; 330,000 tested, 0.16% active;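 active = inhibition of at least 50% in every replicate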
Target sequence (Q5AAJ8 whole entry, looked up): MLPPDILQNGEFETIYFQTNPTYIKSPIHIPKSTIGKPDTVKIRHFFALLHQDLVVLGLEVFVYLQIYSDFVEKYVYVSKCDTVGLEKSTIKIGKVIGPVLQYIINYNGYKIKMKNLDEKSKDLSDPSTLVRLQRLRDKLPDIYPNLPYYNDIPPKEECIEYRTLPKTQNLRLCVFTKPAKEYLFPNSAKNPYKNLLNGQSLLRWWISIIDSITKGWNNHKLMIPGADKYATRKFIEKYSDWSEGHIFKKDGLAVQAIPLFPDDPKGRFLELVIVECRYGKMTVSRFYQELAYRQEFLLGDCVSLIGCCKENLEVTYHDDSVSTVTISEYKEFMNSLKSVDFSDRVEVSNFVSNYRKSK
DYRK1A inh: blocks rat Dyrk1A kinase activity; Q63470; ADP-Glo luminescence, NFATc1 peptide; inhibition, % at 12.5 µM; 310,000 tested, 0.43% active; in the data active = inhibition above about 50%;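 also: plate controls were vehicle with enzyme for no effect and no enzyme for full effect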
Dyrk1A artifact: ADP-Glo luciferase interference, Dyrk1A counter-screen. shares compounds with DYRK1A inh. ADP-Glo luciferase artifact assay, no Dyrk1A, luminescence. AC50, µM (top dose mostly 12 µM), without a hit: at the highest dose activity change, negative = inhibition. 1,300 tested, under 10 active. AID 588348;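 active = fitted half-maximal dose AC50 no more than ten times the top valid tested dose, with luminescence dropping as dose rises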
The depositor's hits bear a star; . = not tested or not shown.

SMILES	esBAF inh	dFosB activator	CDK5 inh	SMARCA2 activ	Rtt109 Vps75	DYRK1A inh	Dyrk1A artifact
CC1CCc2nc(NC(=O)CN3CCN(Cc4ccc5c(c4)OCO5)CC3)sc2C1 (configuration not stated)	.	-8.4	0.3	-0.6	0.7	55.2*	9.1%
CCN(CC)CCNC(=O)c1cc2c(=O)n(C)c3ccccc3c2n1C	-0.6	-26.0	-0.5	0.4	7.6	58.4*	1.9%
CO[C@H]1CN(C)C(=O)c2ccc(NS(C)(=O)=O)cc2OC[C@@H](C)N(CCC(F)(F)F)C[C@@H]1C	-2.8	.	.	.	.	.	.
Cc1ccccc1NC(=O)CSc1[nH]c(=O)cc(C)c1C#N	0.8	-0.5	-1.5	-1.3	1.0	57.8*	7.6%
C[C@@H]1CN([C@H](C)CO)S(=O)(=O)c2ccc(-c3cccnc3)cc2O[C@H]1CN(C)C(=O)c1cccc(F)c1	1.6	.	.	.	.	.	.
c1cncc(-c2ccc3[nH]ccc3c2)c1	11.7	-0.7	-0.5	7.3	-3.8	54.8*	7.0%
O=c1c(O)c(-c2ccc(O)c(O)c2)oc2cc(O)ccc12	24.8	-2.8	48.7	0.6	-154.2	87.7*	8.6%
CC(C)NC(=O)Nc1ccc2c(c1)C(=O)N([C@H](C)CO)C[C@@H](C)[C@@H](CN(C)Cc1ccc3c(c1)OCO3)OCCCC[C@H](C)O2	-4.3	.	.	.	.	.	.
O=C(Nc1ccccc1Cl)c1csc(-c2cccnc2)n1	59.5*	-28.4	1.3	0.7	3.9	74.9*	11.4%
Fc1ccc(NC(=S)Nc2cccc3cnccc23)cc1	.	-4.8	4.8	-3.2	-1.3	59.5*	9.3%
CC1CCc2c(C(=O)Nc3cccc(-c4nn[nH]n4)c3)csc2C1 (configuration not stated)	17.9	-12.0	-1.8	1.3	8.1	67.4*	9.7%
CO[C@@H]1CN(C)C(=O)c2ccc(NC(=O)c3ccc(F)cc3)cc2OC[C@@H](C)N(C(C)=O)C[C@@H]1C	-2.5	.	.	.	.	.	.
O=C(CCN1CCCCC1)N[C@@H]1CC[C@@H](CCNC(=O)c2cc(Cl)cc(Cl)c2)O[C@H]1CO	1.3	.	.	.	.	.	.
COC(=O)CSc1nc(N)c(C#N)c(C(C)C)c1C#N	-6.3	-0.7	-3.0	4.5	-1.0	50.1*	8.8%
CN(C)S(=O)(=O)c1ccc(NC(=O)c2cc3ccccc3o2)cc1	20.6	-17.2	-1.2	1.5	33.4	75.5*	8.0%
Cc1ccc(/C=c2\sc3n(c2=O)CN(c2ccc(Br)cc2)CN=3)o1	-0.1	-3.5	0.5	-1.5	22.7	62.4*	8.7%
COC(=O)c1cc(S(=O)(=O)N2CCOCC2)c(Cl)cc1N1CCOCC1	.	-2.6	-0.1	-3.2	2.3	-1.4	.
CN(C)CCCNC(=O)C[C@H]1CC[C@H]2[C@@H](COc3ccc(NC(=O)c4ccccc4F)cc3C(=O)N2C)O1	1.9	.	.	.	.	.	.
COc1cccc(-c2sc3ccccc3c2-c2ccc(OCCN3CCCC3)cc2)c1	-4.5	6.4	2.6	0.1	-1.6	50.7*	9.0%
C[C@@H]1CN([C@H](C)CO)C(=O)c2cc(NS(=O)(=O)c3ccccc3)ccc2O[C@@H](C)CCCCO[C@@H]1CN(C)S(=O)(=O)c1ccc(F)cc1	1.3	.	.	.	.	.	.
O=C(C[C@@H]1CC[C@H]2[C@@H](COC[C@H](O)CN2Cc2cc(F)ccc2F)O1)N1CCc2ccccc2C1	0.6	.	.	.	.	.	.
COc1ccc(NC(=S)Nc2cccc3cnccc23)cc1	20.5	-4.8	.	2.5	11.3	56.0*	7.4%
COc1ccc(-n2c(SCC(=O)Nc3cc(C)on3)nc3c([nH]c4ccccc43)c2=O)cc1	-13.5	9.4	-2.7	-1.7	-6.6	9.0	.
CCc1ccc2nc(NC(=O)C3CSC4(C)CCC(=O)N34)sc2c1 (configuration not stated)	.	-13.7	0.6	3.6	4.9	60.8*	10.3%
C[C@@H]1CN([C@@H](C)CO)C(=O)c2cc(-c3ccccc3F)cnc2O[C@@H]1CN(C)C(=O)CN(C)C	7.5	.	.	.	.	.	.
SMILES	esBAF inh	dFosB activator	CDK5 inh	SMARCA2 activ	Rtt109 Vps75	DYRK1A inh	Dyrk1A artifact
COc1ccc(S(=O)(=O)Nc2ccc3c(c2)CC(=O)N([C@@H](C)CO)C[C@H](C)[C@@H](CN(C)S(=O)(=O)c2cn(C)cn2)O3)cc1	-0.1	.	.	.	.	.	.
Cn1ccnc1C(O)c1ccc(OCc2ccccc2)cc1 (configuration not stated)	.	0.5	-0.2	3.2	8.1	0.7	.
O=C(Nc1nc2ccccc2s1)c1ccc(OCC2CCCO2)cc1 (configuration not stated)	.	-21.8	0.5	-5.5	1.1	57.2*	8.9%
Cc1ccccc1C(=O)NNC(=O)CCCCC(=O)NNC(=O)c1ccccc1C	.	3.1	-1.2	-3.2	11.3	65.8*	12.3%
O=S(=O)(O)c1cccc(N=Nc2c(O)ccc3ccccc23)c1	.	-7.5	45.2	2.0	-2.5	74.2*	9.7%
NC1=NC(=O)/C(=C/c2cn(CCC(=O)O)nc2-c2ccc(Cl)cc2)S1	.	-10.0	-1.4	-2.4	2.4	-6.0	.
CC(=NCc1cccnc1)C1=C(O)c2ccccc2C1=O	5.3	-13.0	3.8	-3.6	-2.9	51.2*	8.7%
Cc1cccc(/C=N/NC(=O)c2cc(Br)ccc2OCc2ccccc2)n1	0.0	-12.2	2.0	-4.5	-3.8	15.0	.
C[C@H]1CN([C@@H](C)CO)C(=O)c2cccc(NC(=O)Nc3ccc4c(c3)OCO4)c2O[C@@H]1CN(C)Cc1ccc(Oc2ccccc2)cc1	9.1	.	.	.	.	.	.
CN1C(=O)c2cc(NC(=O)Nc3ccccc3Cl)ccc2OC[C@@H]2O[C@H](CC(=O)O)CC[C@H]21	-2.5	.	.	.	.	.	.
CCC1NC(C(=O)O)Cc2c1[nH]c1ccccc21 (configuration not stated)	5.0	0.5	3.2	0.7	-66.0	50.2*	7.9%
CCc1ccc(NC(=O)NNC(=O)c2ccc3ccccc3c2O)cc1	-8.8	6.7	-0.9	-0.6	1.6	2.4	.
CCC(=O)Nc1ccc2c(c1)C(=O)N(C)[C@@H]1CC[C@H](CC(=O)NCc3ccccc3)O[C@@H]1CO2	-3.5	.	.	.	.	.	.
COc1ccc(-n2ccc(-c3nn(-c4cccc(C(F)(F)F)c4)ccc3=O)n2)cc1	-1.2	-1.3	0.1	-1.7	2.5	50.6*	6.2%
N#Cc1c(=O)c2nc(NCCCO)ncc2n2c(=O)c3ccccc3[nH]c12	.	-4.7	2.2	-2.0	-10.5	55.6*	8.5%
COc1cc(/C=C2\SC(N3CCC(C)CC3)=NC2=O)ccc1O	-2.9	-13.5	1.9	-0.5	-4.1	76.8*	11.8%
CNC[C@@H]1Oc2ncc(C#Cc3cccc(OC)c3)cc2C(=O)N([C@@H](C)CO)C[C@@H]1C	4.1	.	.	.	.	.	.
Cc1ccc(S(=O)(=O)Nc2ccc(NC(=O)c3cccs3)cc2)cc1	.	4.9	-7.4	-4.2	-3.3	4.6	.
CCC(C)[C@H]1CNCCN1CCc1cccc2ccccc12 (some centres not stated)	0.2	4.8	0.4	-0.9	0.4	50.9*	10.2%
CC(=O)c1nc2ccccc2n1S(=O)(=O)c1ccc(Cl)cc1	-2.1	2.7	0.1	0.9	-9.0	83.2*	6.6%
Cc1cc(Cl)ccc1NC(=S)NCc1cccs1	.	4.1	0.7	-3.2	4.3	0.2	.
